Data on 25 compounds can be found in publication PMC11062922 (Nature Chemical Biology, 2023).

SMILES strings stand for the structures. Read-outs that look alike come from different tables or passages of the source.

Design in all cases: species or system human, MV4-11 + K-562 + COLO205 + SK-N-BE2 + OVCAR-8
The test system of experiment [1] is IKBKE. To be noted: read-out: apparent Kd, compound concentrations: 100 nM and 1000 nM (sheet 'Samples'), n = 1.
The test system of experiment [2] is MAP4K1. The settings on record: read-out: apparent Kd, n = 1.
The test system of experiment [3] is MELK. To be noted: read-out: apparent Kd, n = 1.
The subject of experiment [4] is ULK3. The settings on record: read-out: apparent Kd; compound concentrations: 100 nM and 1000 nM (sheet 'Samples'), CATDS: 1.2201291111952599E-2; n = 1.
For experiment [5], the system named is ATM. The settings on record: read-out: apparent Kd, n = 1.
The test system of experiment [6] is CSNK1E. The settings on record: read-out: apparent Kd; compound concentrations:100 nM and 1000 nM (sheet 'Samples'); n = 1.
For experiment [7], the system named is FECH. The settings on record: read-out: apparent Kd, n = 1.
Experiment [8] concerns CDK6. The settings on record: read-out: apparent Kd, n = 1.
In experiment [9] the test system is ICK. To be noted: read-out: apparent Kd, n = 1.
In experiment [10] the test system is PIK3C3. To be noted: read-out: apparent Kd; compound concentrations:100 nM and 1000 nM (sheet 'Samples'); n = 1.
Experiment [11] has as its system MYLK3. To be noted: read-out: apparent Kd; compound concentrations:100 nM and 1000 nM (sheet 'Samples'); n = 1.
The subject of experiment [12] is ERN2. The settings on record: read-out: apparent Kd, n = 1.
Experiment [13] concerns ERN1. To be noted: read-out: apparent Kd, compound concentrations: 100 nM and 1000 nM (sheet 'Samples'), n = 1.
In experiment [14] the test system is FER. The settings on record: read-out: apparent Kd; compound concentrations:100 nM and 1000 nM (sheet 'Samples'); n = 1.
The test system of experiment [15] is RPS6KA6. The settings on record: read-out: apparent Kd; compound concentrations:100 nM and 1000 nM (sheet 'Samples'); n = 1.
Experiment [16] concerns ULK1. The settings on record: read-out: apparent Kd; compound concentrations:100 nM and 1000 nM (sheet 'Samples'); n = 1.
Experiment [17] has as its system ILK. The settings on record: read-out: apparent Kd, n = 1.
The subject of experiment [18] is GRK6. To be noted: read-out: apparent Kd; compound concentrations:100 nM and 1000 nM (sheet 'Samples'); n = 1.
The test system of experiment [19] is PRKX;PRKY. The settings on record: read-out: apparent Kd; compound concentrations: 100 nM and 1000 nM (sheet 'Samples'), CATDS: 3.2948163641369002E-2; n = 1.
Where [20] appears, read: compound concentrations:100 nM and 1000 nM (sheet 'Samples').

With `CNC(=O)c1ccccc1Nc1nc(Nc2cccc(CS(C)(=O)=O)c2)ncc1C.O=CO` [GSK1520489A], the potency estimated from few doses was 1110 nM in experiment [1] (CATDS: 1.0336564492146301E-2); 423 nM in experiment [2] (compound concentrations: 100 nM and 1000 nM (sheet 'Samples'), CATDS: 1.32778170160273E-2); 1610 nM in experiment [3] (compound concentrations: 100 nM and 1000 nM (sheet 'Samples'), CATDS: 9.6320632964756892E-3); 563 nM in experiment [4].

Consider `Cn1cc(-c2cnc(N)c3c(-c4ccc5c(c4)CCN5C(=O)Cc4ccccc4)csc23)cn1` [GSK2593074A], for which the potency estimated from few doses in experiment [2] (setting [20]) is 1630 nM.

`CNc1nccc(-c2c(-c3ccc(F)cc3)ncn2C2CCN(C)CC2)n1` [SB-222903]: the potency estimated from few doses in experiment [5] (setting [20]) is 80.7 nM; in [6], 41.6 nM.

Take `Cn1cc(-c2ccc3c(c2)CCN3C(=O)Cc2cc(F)cc(C(F)(F)F)c2)c2c(N)ncnc21` [GSK2635225A]: the potency estimated from few doses in experiment [1] (CATDS: 0.14106315772238301) is 1220 nM.

On to `COc1cc2ncn(-c3cc(OCc4ccncc4)c(C(N)=O)s3)c2cc1OC` [GSK336313A], for which the potency estimated from few doses in experiment [7] (setting [20]) is 2250 nM.

`N#Cc1cccc(Nc2nccc(-c3cnn4ncccc34)n2)c1` [GW778894X]: the potency estimated from few doses in experiment [8] (setting [20]) was 1970 nM; in [6], 314 nM; in experiment [9] (setting [20]), 1.67 nM; in experiment [10], 994 nM.

As to `O=S(=O)(CCOCc1ccc(-c2ccc3ncnc(Nc4ccc(OCc5cccc(F)c5)c(Cl)c4)c3c2)o1)c1ccccc1` [GW615311X], the potency estimated from few doses was 179 nM in [5] (compound concentrations: 100 nM and 1000 nM (sheet 'Samples'), CATDS: 0.104410485471121); 1150 nM in experiment [1] (CATDS: 3.0296968888376598E-2).

Take `COc1cc(/C=N/Nc2ncnc3[nH]ncc23)ccc1O` [GW578748X]: the results for the potency estimated from few doses in experiment [3] (setting [20]) and in experiment [11] were 2390 nM and 2040 nM, respectively.

In the case of `CC(C)c1nc(-c2ccc(F)c(NS(=O)(=O)c3c(F)cccc3F)c2)c(-c2ccnc(Nc3ccc(N4CCOCC4)nc3)n2)s1` [GSK1804250A], the potency estimated from few doses in [12] (setting [20]) was 1120 nM.

For `CN1CCN(Cc2ccc(NC(=O)Nc3ccc(N(C)c4ccnc(Nc5ccc(CS(C)(=O)=O)cc5)n4)cc3)cc2)CC1.Cl` [GW827654A], the potency estimated from few doses in experiment [2] (compound concentrations: 100 nM and 1000 nM (sheet 'Samples'), CATDS: 4.9471634979456398E-2) was 557 nM.

Turning to `CC(=O)N1CCN(c2ccc(Nc3nccc(-c4sc(C(C)C)nc4-c4cccc(NS(=O)(=O)c5cccc(Cl)c5)c4)n3)cn2)CC1` [GSK1660437A], the potency estimated from few doses in experiment [13] (CATDS: 3.4539361157079097E-2) was 2420 nM.

Regarding `CC(C)c1nc(-c2cccc(NS(=O)(=O)c3c(F)cccc3F)c2F)c(-c2ccnc(Nc3ccc(N4CCOCC4)nc3)n2)s1` [GSK2008607A], the potency estimated from few doses in experiment [13] (CATDS: 1.9066828422081999E-2) is 1650 nM; in [12] (compound concentrations: 100 nM and 1000 nM (sheet 'Samples'), CATDS: 2.27822446193667E-2), 926 nM.

Regarding `CC(C)c1nc(-c2cccc(NS(=O)(=O)c3c(F)cccc3F)c2)c(-c2ccnc(Nc3ccc(N4CCOCC4)nc3)n2)s1.Cl` [GSK1723980B], the potency estimated from few doses in experiment [13] (CATDS: 1.53606700454439E-2) is 1320 nM.

In the case of `Cl.Cn1c(=O)c(Cc2ccc(F)cc2F)cc2cnc(NC3CCOCC3)nc21` [RO3308757-001], the potency estimated from few doses in experiment [5] (setting [20]) was 247 nM; in [14] it was 302 nM; in [15], 599 nM; in [16], 1550 nM.

Consider `Clc1ccc(-c2nn3ncccc3c2-c2ccnc(Nc3ccccc3)n2)cc1` [GW829055X], for which the potency estimated from few doses in [17] (compound concentrations: 100 nM and 1000 nM (sheet 'Samples'), CATDS: 5.2015680047351402E-2) was 690 nM.

For the compound `COc1cc(F)c(F)c(F)c1C(=O)c1cnc(NC2CCN(S(C)(=O)=O)CC2)nc1N` [RO4600703-000], the potency estimated from few doses in experiment [9] (setting [20]) was 246 nM.

For `CCCN1CCC(Oc2cc(Nc3nc(Nc4cccc(F)c4C(N)=O)c4cc[nH]c4n3)c(OC)cc2Cl)CC1` [GSK1713088A], in [8] (compound concentrations: 100 nM and 1000 nM (sheet 'Samples'), CATDS: 0.18030383020801999), the potency estimated from few doses is 2000 nM.

`NC(=O)c1cccnc1COc1cc(-c2ccc(N3CCOCC3)nc2)cc2ncccc12` [BI01125081]: the potency estimated from few doses in experiment [18] was 1700 nM; in experiment [10], 1260 nM.

Regarding `COc1ccc(C2=C(c3cn(C)c4ccccc34)C(=O)NC2=O)cc1OC` [RO3206363-000], the potency estimated from few doses in experiment [19] is 1620 nM.

Consider `Fc1ccc(-c2ncn(C3CCNCC3)c2-c2ccnc(Oc3ccc4c(c3)OCO4)n2)cc1` [SB-250715], for which the potency estimated from few doses in [6] was 811 nM.

Turning to `Fc1cccc(COc2ccc(Nc3ncncc3C#Cc3ccccc3)cc2Cl)c1` [GW651576X], the potency estimated from few doses in experiment [17] (compound concentrations: 100 nM and 1000 nM (sheet 'Samples'), CATDS: 6.7664406837509503E-2) is 1010 nM.

Take `Nc1c(C(=O)c2ccccc2)cnn1-c1ccc(F)cc1` [RO1151246-000]: the potency estimated from few doses in experiment [8] (setting [20]) was 2120 nM.

As for `Cn1cc(C2=C(c3ccccc3[N+](=O)[O-])C(=O)NC2=O)c2ccccc21` [RO0317753-000], the potency estimated from few doses in experiment [9] (compound concentrations: 100 nM and 1000 nM (sheet 'Samples'), CATDS: 0.27950775870472) is 32.3 nM.

For the compound `Cc1ccc(-n2nc(C(C)(C)C)cc2NC(=O)Nc2ccc(OCCN3CCOCC3)cc2)cc1` [BIRB0876BS], the figures for the potency estimated from few doses in experiment [18] and in experiment [17] (setting [20]) were 2170 nM and 1870 nM, respectively.

Turning to `Cc1ccc(NC(=O)c2cccc(C#N)c2)cc1-c1ccc(C(=O)Nc2ccncc2)cc1` [GSK1398463A], in [7] (compound concentrations: 100 nM and 1000 nM (sheet 'Samples'), CATDS: 0.41072954272515799), the potency estimated from few doses is 1300 nM.
